# Experimental data taken from PubChem BioAssay (NCI).
# The panel holds about 79,000 compounds, 15% with a hit somewhere; the sample as a whole holds those more often. Values without a mark were called inactive. Calls of active or inactive are those of the source. Rule as the data show it: active = growth inhibition above about 70%; inactive = the rest.
# Legend:
# [1] = NCI Yeast Anticancer Drug Screen. Data for the rad50 strain (AID 155);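 also: 0% = growth of vehicle-only cultures of the same strain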; settings: S. cerevisiae rad50 strain growth inhibition, active compounds read high
# In short: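 Compounds were tested on a yeast strain with an engineered DNA damage repair alteration; the reported value is growth inhibition normalised to vehicle treatment.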
# [2] = NCI Yeast Anticancer Drug Screen. Data for the mec2-1 strain (AID 157); settings: S. cerevisiae mec2-1 strain, active compounds read high
# In short: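 Compounds were applied to mec2-1 yeast cells. Their growth was then compared with that of vehicle-treated cultures to give growth inhibition.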
# [3] = NCI Yeast Anticancer Drug Screen. Data for the sgs1 mgt1 strain (AID 161);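 also: 0% = growth of cultures given vehicle only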; settings: S. cerevisiae sgs1 mgt1 strain, active compounds read high
# In short: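 Growth of a repair-deficient yeast mutant was monitored after compound treatment and expressed as inhibition relative to vehicle-treated cultures.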
# [4] = NCI Yeast Anticancer Drug Screen. Data for the cln2 rad14 strain (AID 165);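 also: 0% = growth equal to vehicle treated cultures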; settings: S. cerevisiae cln2 rad14 strain, active compounds read high
# In short: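 Strain: cln2 rad14 yeast, altered in cell cycle control and DNA damage repair. Read-out: growth inhibition vs vehicle.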
# [5] = NCI Yeast Anticancer Drug Screen. Data for the bub3 strain (AID 167); settings: S. cerevisiae bub3 mutant strain, active compounds read high
# In short: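 Growth of a checkpoint-deficient yeast mutant is measured after compound exposure. Values represent inhibition relative to vehicle.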
# [6] = NCI Yeast Anticancer Drug Screen. Data for the mlh1 rad18 strain (AID 175); settings: S. cerevisiae mlh1 rad18 strain growth inhibition, active compounds read high
# In short: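 A repair-deficient yeast strain is exposed to test compound, and growth is scored relative to vehicle-treated controls.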
# [7] = at 5.0 µM (retest, dose inferred, filed as 0.5)
# [8] = at 50.0 µM (retest, dose inferred, filed as 5.0)
Compound,"growth inhibition [1, 7] [%]","growth inhibition [1, 8]",growth inhibition ([1]; at 50.0 µM),"growth inhibition [2, 7] [%]","growth inhibition [2, 8]",growth inhibition ([2]; at 50.0 µM),"growth inhibition [3, 7] [%]","growth inhibition [3, 8]",growth inhibition ([3]; at 50.0 µM),"growth inhibition [4, 7] [%]","growth inhibition [4, 8]",growth inhibition ([4]; at 50.0 µM),"growth inhibition [5, 7] [%]","growth inhibition [5, 8]",growth inhibition ([5]; at 50.0 µM),"growth inhibition [6, 7] [%]","growth inhibition [6, 8]",growth inhibition ([6]; at 50.0 µM)
Nc1ccccc1/C=C/c1c[nH]c2ccccc12,11,97% (active),91.6% (active),4,98% (active),97.5% (active),5,98% (active),53.2%,-8,98% (active),95.6% (active),28,97% (active),97.7% (active),9,98% (active),97.3% (active)
O=[N+]([O-])c1c(I)ccc2ccccc12,-24,90% (active),41.9%,0,89% (active),-0.95%,-6,95% (active),17.6%,-9,41%,11.5%,-2,66%,5.25%,1,94% (active),36.5%
CC(CN1CCOCC1)(CN1CCOCC1)[N+](=O)[O-],10,99% (active),99.6% (active),8,100% (active),99.8% (active),4,100% (active),99.7% (active),3,99% (active),99.3% (active),14,99% (active),99.8% (active),13,99% (active),99.5% (active)
Nc1ccc(O)c2c1C(=O)c1ccccc1C2O (stereo not given),-9,96% (active),94.8% (active),4,95% (active),78.9% (active),32,97% (active),83.8% (active),-10,78% (active),54.8%,19,96% (active),81.5% (active),28,98% (active),94.5% (active)
CCCCCCCC[N+](C)(C)Cc1ccc(C[N+](C)(C)CCCCCCCC)cc1,1,24%,8.75%,15,26%,7.5%,3,34%,1.05%,0,18%,24.9%,2,16%,8.35%,0,33%,86% (active)
Nc1nnc2nc(C(C(=O)c3ccccc3Cl)c3nc4nnc(N)n4[nH]c3=O)c(=O)[nH]n12,-2,-4%,93.8% (active),1,0%,99.8% (active),-2,-2%,41.5%,-1,-2%,74.6% (active),-1,-7%,99.5% (active),0,-4%,96.5% (active)
NCCCNCc1c2ccccc2c(CNCCCN)c2ccccc12,6,6%,10.7%,-7,-7%,43.4%,1,1%,58.9%,24,24%,56.1%,15,15%,33.8%,4,4%,74.5% (active)
Clc1cccc(Cl)c1C(Nc1nncs1)Nc1nncs1,0,85% (active),93.2% (active),-9,51%,79.8% (active),0,55%,88.2% (active),8,42%,72.9% (active),-11,56%,53%,0,94% (active),97.3% (active)
CCOC(=O)CNC(=O)CNC(=O)CNC(c1ccccc1)(c1ccccc1)c1ccccc1,-8,56%,66.5%,41,69%,60.3%,-13,81% (active),55.1%,-10,26%,68.8%,-1,61%,38.4%,15,83% (active),63.7%
CCN(CC)CCNc1ccc(C)c2oc3ccc(O)cc3c(=O)c12,39,96% (active),99% (active),27,29%,75.5% (active),-1,29%,81.5% (active),1,22%,25.1%,-4,41%,81.7% (active),-1,43%,95.8% (active)
CC1=NN(c2ccccc2)C(=O)C12[C@H](c1ccccc1)C2(C#N)C#N (stereo not given in full),34,92% (active),84% (active),37,78% (active),54%,46,96% (active),87.3% (active),25,74% (active),66.4%,41,81% (active),77.6% (active),41,87% (active),75.8% (active)
c1ccc(CN2CCC3(CC2)SSC2(CCN(Cc4ccccc4)CC2)SS3)cc1,0,34%,73.1% (active),14,-3%,24.4%,5,35%,30.9%,31,21%,29.8%,16,18%,42.2%,7,19%,45.9%
O=c1c2cc(Br)ccc2ncn1COCc1ccccc1,21,20%,7.3%,11,11%,-4.1%,21,19%,87.2% (active),24,-12%,54%,15,-21%,83.5% (active),27,24%,43.3%
Cc1[nH]c2c(C)c3c([nH]c4ccc(Cl)cc43)c(C)c2c(=O)c1C,-8,12%,61.1%,-24,0%,14.2%,-14,3%,23.9%,-17,6%,13.7%,-10,-3%,8.65%,-19,-2%,39.1%
CCN1CC(=O)N(C)C1=S,-9,5%,84.7% (active),-6,-19%,71.2% (active),8,-11%,89% (active),20,39%,74.9% (active),12,18%,83.8% (active),-5,-41%,79.5% (active)
Cc1ccc(NC(=O)CCc2nnc(N)n2N)cc1,-2,-5%,-3.55%,-1,4%,96.5% (active),-6,0%,97.5% (active),0,5%,93.2% (active),4,7%,95% (active),-4,-1%,97.2% (active)
Cn1cccc1C(/C=C/c1ccccc1[N+](=O)[O-])c1cccn1C,-2,20%,18.2%,4,4%,6.4%,-12,8%,20.9%,17,37%,4.35%,-3,41%,17.6%,-15,21%,20.2%
N#CCCN(C(=S)Nc1cccc(C(F)(F)F)c1)C1CCCCC1,-1,69%,75.3% (active),3,87% (active),75% (active),-1,87% (active),82.4% (active),-1,46%,41.1%,1,81% (active),76.2% (active),1,89% (active),61.2%
O=C(Nc1ccc(F)c(Cl)c1)Oc1ccc(Br)cc1Br,10,52%,38.1%,5,50%,56.8%,-2,66%,65.8%,-5,6%,11.3%,-2,11%,15.5%,-3,80% (active),89.5% (active)
Cc1nc2c(O)c3c(c(O)c2nc1C)C1C=CC3CC1,30,83% (active),64%,16,89% (active),66.2%,30,84% (active),77.5% (active),22,30%,14.2%,39,91% (active),84.7% (active),20,82% (active),14.2%
